Experimental data as given in the supplement of paper PMC10849652.
Of roughly 7,900 targets only a part is listed; those with a hit were picked by preference. About 0.6% of all pairs of compound and target were hits. A number with no mark means an inactive call.

Legend:
Test in all cases: log2 fold change, soluble protein after heating vs DMSO (PISA); higher = thermal stabilisation; K562 cells, 10 uM, 30 min; active = over 0.2 and 3.5 SD of the protein, either way, in both replicates (recomputed)
[1] = compound: C1=CC=C(C=C1)[C@H](COC2=CC3=C(C=C2)NC(=O)N3)NC(=O)C4=CC=CN(C4=O)CC5=CC(=C(C=C5)F)F
In short: (§1)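 Soluble protein was quantified by TMTpro 16plex LC-MS/MS after channel sums were equalised. It was obtained as the supernatant after 21,000xg for 90 min from pooled aliquots of K562 cells (2×10^6 cells/mL, 10 μM compound, 30 min) heated for 3 min across 48°C-58°C and extracted in PBS with 0.5% NP-40 at 4°C. Thermal stability values are relative to control samples and come from duplicates. They are given as log2 fold changes.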

[2] = compound: CC1=C(SC2=C1C(=N[C@H](C3=NN=C(N32)C)CC(=O)N)C4=CC=C(C=C4)Cl)C
In short: as §1

[3] = compound: CC1=C2C(=CC=C1)N=C(N(C2=O)C3=CC=CC=C3C)CN4C=NC5=C(N=CN=C54)N
In short: as §1

[4] = compound: Cc1sc2c(c1C)C(c1ccc(Cl)cc1)=N[C@@H](CC(=O)OC(C)(C)C)c1nnc(C)n1-2
In short: as §1

[5] = compound: c1ccc([C@@H]2C[C@H]2NC2CCNCC2)cc1
In short: as §1

Sequence of UniProt Q99805 (Q99805 whole entry, looked up): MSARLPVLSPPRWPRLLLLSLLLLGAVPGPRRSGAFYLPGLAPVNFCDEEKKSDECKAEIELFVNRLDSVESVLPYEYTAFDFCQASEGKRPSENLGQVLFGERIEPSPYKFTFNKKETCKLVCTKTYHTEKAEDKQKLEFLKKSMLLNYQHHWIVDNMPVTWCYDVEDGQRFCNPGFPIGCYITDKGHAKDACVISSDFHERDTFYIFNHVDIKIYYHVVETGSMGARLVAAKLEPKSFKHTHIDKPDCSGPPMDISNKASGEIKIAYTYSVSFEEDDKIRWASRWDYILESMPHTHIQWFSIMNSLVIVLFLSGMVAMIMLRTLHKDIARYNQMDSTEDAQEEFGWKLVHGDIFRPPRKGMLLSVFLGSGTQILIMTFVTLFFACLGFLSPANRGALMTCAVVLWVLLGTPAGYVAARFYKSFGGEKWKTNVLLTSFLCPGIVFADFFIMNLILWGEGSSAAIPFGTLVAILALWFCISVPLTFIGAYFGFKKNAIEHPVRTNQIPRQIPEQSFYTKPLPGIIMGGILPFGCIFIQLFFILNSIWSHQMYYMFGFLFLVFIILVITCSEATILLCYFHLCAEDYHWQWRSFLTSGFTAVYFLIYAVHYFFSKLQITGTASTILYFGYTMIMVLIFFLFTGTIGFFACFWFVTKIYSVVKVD
Sequence of UniProt Q9Y2H1 (Q9Y2H1 whole entry, looked up): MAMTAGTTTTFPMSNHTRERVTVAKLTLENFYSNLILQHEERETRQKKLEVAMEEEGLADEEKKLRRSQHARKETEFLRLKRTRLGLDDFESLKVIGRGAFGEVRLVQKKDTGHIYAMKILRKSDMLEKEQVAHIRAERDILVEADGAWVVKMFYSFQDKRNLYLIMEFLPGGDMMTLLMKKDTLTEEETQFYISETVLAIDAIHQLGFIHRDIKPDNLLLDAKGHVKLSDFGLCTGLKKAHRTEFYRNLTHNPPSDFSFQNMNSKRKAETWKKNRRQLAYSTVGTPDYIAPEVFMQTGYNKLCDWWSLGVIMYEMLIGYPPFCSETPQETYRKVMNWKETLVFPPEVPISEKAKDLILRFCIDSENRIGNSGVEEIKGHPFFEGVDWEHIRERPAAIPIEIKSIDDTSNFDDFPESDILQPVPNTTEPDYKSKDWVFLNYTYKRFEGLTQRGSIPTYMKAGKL
Sequence of UniProt Q9UQ35 (Q9UQ35 whole entry, looked up): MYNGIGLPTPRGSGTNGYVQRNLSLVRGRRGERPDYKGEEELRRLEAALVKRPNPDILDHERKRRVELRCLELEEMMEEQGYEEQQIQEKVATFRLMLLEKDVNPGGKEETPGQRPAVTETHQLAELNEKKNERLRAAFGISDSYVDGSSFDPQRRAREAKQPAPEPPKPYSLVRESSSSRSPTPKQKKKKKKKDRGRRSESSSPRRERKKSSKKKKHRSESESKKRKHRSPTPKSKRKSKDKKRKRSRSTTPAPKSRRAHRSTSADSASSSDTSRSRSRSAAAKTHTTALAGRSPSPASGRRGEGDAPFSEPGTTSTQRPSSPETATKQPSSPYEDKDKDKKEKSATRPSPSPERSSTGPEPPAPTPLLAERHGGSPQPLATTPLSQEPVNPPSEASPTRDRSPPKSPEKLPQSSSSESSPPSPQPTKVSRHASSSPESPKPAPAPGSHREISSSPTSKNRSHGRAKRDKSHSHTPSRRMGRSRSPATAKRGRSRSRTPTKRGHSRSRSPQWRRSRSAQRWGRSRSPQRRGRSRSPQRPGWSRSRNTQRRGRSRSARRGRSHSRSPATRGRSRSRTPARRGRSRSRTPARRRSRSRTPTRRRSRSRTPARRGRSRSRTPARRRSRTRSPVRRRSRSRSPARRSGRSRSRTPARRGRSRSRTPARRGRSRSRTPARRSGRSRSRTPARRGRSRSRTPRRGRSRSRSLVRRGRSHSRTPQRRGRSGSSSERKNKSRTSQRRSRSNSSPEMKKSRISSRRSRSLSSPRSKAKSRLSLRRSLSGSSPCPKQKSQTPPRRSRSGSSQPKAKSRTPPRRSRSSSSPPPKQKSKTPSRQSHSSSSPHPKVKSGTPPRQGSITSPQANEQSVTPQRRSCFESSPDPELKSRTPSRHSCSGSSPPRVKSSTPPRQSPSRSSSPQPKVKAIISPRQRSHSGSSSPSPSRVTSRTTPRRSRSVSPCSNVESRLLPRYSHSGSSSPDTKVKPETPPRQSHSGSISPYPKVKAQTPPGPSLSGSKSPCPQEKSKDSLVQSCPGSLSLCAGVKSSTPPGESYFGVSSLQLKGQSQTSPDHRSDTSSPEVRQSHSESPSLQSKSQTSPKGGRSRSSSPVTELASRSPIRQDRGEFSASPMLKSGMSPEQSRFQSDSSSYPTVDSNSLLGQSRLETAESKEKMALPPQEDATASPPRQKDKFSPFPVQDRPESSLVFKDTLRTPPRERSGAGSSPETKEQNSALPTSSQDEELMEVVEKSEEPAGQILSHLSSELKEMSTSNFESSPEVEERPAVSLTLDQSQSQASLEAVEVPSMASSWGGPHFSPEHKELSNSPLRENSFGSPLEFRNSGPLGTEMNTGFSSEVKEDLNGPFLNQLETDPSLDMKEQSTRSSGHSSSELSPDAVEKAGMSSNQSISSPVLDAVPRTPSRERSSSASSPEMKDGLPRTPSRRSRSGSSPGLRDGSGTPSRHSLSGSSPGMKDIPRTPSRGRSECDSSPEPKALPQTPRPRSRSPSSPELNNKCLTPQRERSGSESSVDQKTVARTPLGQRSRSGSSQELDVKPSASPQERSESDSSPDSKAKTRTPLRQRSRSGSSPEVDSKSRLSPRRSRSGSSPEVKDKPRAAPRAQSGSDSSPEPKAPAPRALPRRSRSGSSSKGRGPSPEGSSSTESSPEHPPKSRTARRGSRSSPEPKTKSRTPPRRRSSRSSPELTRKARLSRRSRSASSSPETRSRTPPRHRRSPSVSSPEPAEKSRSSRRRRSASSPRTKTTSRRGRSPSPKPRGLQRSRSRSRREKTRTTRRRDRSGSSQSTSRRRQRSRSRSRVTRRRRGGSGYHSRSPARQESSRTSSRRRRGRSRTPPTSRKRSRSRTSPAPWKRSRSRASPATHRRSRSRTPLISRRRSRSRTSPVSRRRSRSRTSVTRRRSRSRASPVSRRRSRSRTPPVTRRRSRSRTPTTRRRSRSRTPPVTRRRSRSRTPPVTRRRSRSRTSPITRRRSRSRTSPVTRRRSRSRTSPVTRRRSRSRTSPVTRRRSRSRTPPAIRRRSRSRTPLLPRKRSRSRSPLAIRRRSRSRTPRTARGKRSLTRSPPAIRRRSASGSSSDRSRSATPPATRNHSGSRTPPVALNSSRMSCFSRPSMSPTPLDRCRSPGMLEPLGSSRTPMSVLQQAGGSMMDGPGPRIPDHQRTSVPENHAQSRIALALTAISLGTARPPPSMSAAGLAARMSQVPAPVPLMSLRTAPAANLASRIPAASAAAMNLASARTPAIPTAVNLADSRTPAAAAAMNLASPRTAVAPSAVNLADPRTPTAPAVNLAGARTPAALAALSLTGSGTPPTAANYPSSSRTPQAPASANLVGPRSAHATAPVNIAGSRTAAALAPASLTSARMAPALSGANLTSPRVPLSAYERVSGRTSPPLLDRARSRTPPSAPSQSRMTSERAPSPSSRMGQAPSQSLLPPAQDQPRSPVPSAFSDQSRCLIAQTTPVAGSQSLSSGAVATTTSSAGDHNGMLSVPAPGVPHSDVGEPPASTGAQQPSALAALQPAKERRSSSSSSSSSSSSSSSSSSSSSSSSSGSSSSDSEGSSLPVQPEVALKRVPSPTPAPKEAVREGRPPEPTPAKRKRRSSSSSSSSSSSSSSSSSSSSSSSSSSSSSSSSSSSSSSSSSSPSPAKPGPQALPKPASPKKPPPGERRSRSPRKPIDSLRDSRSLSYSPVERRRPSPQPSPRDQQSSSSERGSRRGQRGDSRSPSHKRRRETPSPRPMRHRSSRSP
Sequence of UniProt Q9NQZ5 (Q9NQZ5 whole entry, looked up): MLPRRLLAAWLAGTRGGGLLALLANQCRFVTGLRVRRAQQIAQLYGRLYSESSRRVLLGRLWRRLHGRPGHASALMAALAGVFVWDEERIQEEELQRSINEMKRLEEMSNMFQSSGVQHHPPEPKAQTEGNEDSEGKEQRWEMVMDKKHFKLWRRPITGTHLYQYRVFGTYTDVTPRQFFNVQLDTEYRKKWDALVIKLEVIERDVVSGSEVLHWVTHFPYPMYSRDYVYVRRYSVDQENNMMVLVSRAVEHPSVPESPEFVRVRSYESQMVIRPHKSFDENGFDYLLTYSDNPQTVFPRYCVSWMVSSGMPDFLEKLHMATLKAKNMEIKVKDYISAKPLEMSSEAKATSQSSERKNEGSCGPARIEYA
Sequence of UniProt O76094 (O76094 whole entry, looked up): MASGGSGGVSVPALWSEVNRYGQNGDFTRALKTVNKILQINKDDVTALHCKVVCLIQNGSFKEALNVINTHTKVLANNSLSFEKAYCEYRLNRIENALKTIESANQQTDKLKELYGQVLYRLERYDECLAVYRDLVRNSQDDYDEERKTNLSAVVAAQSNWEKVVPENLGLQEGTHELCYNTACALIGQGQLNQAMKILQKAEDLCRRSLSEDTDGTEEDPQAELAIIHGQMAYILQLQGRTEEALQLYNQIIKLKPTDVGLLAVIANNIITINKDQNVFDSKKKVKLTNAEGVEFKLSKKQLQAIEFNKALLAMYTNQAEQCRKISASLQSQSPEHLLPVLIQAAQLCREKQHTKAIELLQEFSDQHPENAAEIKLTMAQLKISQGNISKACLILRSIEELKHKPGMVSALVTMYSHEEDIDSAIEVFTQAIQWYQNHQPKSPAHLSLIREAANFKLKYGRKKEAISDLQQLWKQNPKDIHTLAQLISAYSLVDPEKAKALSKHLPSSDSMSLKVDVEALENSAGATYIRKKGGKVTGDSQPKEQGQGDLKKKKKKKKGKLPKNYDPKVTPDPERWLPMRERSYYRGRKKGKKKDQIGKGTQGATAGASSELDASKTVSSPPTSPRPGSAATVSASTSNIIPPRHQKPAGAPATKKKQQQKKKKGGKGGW
Sequence of UniProt P84103 (P84103 whole entry, looked up): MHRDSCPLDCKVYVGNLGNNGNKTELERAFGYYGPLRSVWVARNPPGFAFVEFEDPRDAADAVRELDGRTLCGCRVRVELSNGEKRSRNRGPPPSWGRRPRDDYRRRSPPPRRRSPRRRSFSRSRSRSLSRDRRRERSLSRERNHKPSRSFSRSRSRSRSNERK

Target | log2 fold change [1] | log2 fold change [2] | log2 fold change [3] | log2 fold change [4] | log2 fold change [5]
TM9SF4 (UniProt Q92544) | -0.038 | 0.008 | -0.001 | -0.047 | -0.032
STIM1 (UniProt Q13586) | -0.051 | 0.044 | 0.008 | -0.014 | -0.019
TCERG1 (UniProt O14776) | -0.1 | 0.106 | 0.182 | -0.065 | -0.033
SRRM2 (UniProt Q9UQ35) | -0.005 | -0.015 | 0 | 0.05 | 0.037
SLC30A10 (UniProt Q6XR72) | 0.066 | -0.005 | 0.113 | -0.003 | 0.059
SRSF2 (UniProt Q01130) | 0.008 | -0.047 | -0.052 | 0.061 | 0.143
TIMM29 (UniProt Q9BSF4) | -0.034 | 0.114 | -0.026 | -0.006 | 0.031
THADA (UniProt Q6YHU6) | -0.06 | 0.066 | 0.011 | -0.027 | -0.032
TELO2 (UniProt Q9Y4R8) | -0.031 | -0.05 | 0.037 | 0.039 | 0.005
TBP (UniProt P20226) | 0.016 | 0.314 | -0.158 | 0.144 | 0.07
STARD7 (UniProt Q9NQZ5) | -0.018 | 0.075 | 0.145 | 0.063 | -0.017
SPAG9 (UniProt O60271) | -0.033 | 0.002 | 0.071 | 0.024 | -0.006
STK38L (UniProt Q9Y2H1) | -0.009 | 0.472 (active) | 0.162 | 0.07 | 0.224
SMARCE1 (UniProt Q969G3) | -0.156 | -0.002 | 0.338 | 0.111 | -0.051
SORT1 (UniProt Q99523) | 0.029 | -0.01 | -0.03 | 0.027 | 0.009
TBC1D5 isoform 2 (UniProt Q92609) | -0.046 | 0.055 | 0.066 | 0.003 | -0.034
SLC25A36 (UniProt Q96CQ1) | 0.027 | -0.041 | -0.066 | 0.051 | -0.008
TANK (UniProt Q92844) | -0.001 | -0.093 | -0.019 | 0.02 | 0.026
ST6GAL1 (UniProt P15907) | 0.017 | 0.012 | 0.033 | -0.018 | -0.006
STRN (UniProt O43815) | -0.025 | 0.011 | -0.003 | -0.108 | -0.017
STAT5A (UniProt P42229) | -0.028 | 0.058 | 0.134 | -0.006 | 0.008
SMC5 (UniProt Q8IY18) | 0.017 | 0.045 | -0.006 | -0.028 | -0.005
SLK isoform 2 (UniProt Q9H2G2) | 0.016 | 0.034 | 0.042 | 0.021 | -0.005
SRP72 (UniProt O76094) | -0.068 | -0.016 | 0.047 | 0.097 | -0.016
SLC35A1 (UniProt P78382) | -0.046 | -0.108 | 0.05 | -0.07 | 0.013
STAT6 (UniProt P42226) | -0.02 | -0.019 | 0.198 | 0.009 | -0.015
SSB (UniProt P05455) | -0.02 | 0.088 | 0.014 | 0.007 | 0.055

Target | log2 fold change [1] | log2 fold change [2] | log2 fold change [3] | log2 fold change [4] | log2 fold change [5]
TIMM44 (UniProt O43615) | -0.099 | 0.043 | 0.088 | 0.008 | -0.017
SPCS2 (UniProt Q15005) | -0.011 | 0.043 | -0.034 | -0.061 | -0.031
SP3 (UniProt Q02447) | 0.018 | -0.024 | -0.043 | 0.025 | 0.009
SRPRB (UniProt Q9Y5M8) | -0.005 | 0.014 | 0.034 | -0.017 | -0.016
SURF1 (UniProt Q15526) | -0.015 | -0.018 | 0.15 | -0.101 | 0.063
SYNE2 isoform 2 (UniProt Q8WXH0) | 0.064 | 0.055 | 0.209 | -0.004 | 0.096
TEX30 (UniProt Q5JUR7) | -0.162 | -0.141 | 0.235 | 0.12 | 0.052
SYMPK (UniProt Q92797) | -0.127 | 0.034 | 0.101 | -0.006 | 0.02
STK4 (UniProt Q13043) | -0.008 | 0.088 | 0.057 | 0.005 | -0.001
SRSF3 (UniProt P84103) | 0.099 | -0.18 | -0.159 | 0.152 | 0.055
SRP68 (UniProt Q9UHB9) | -0.041 | 0.022 | 0.039 | 0.092 | -0.029
TBC1D9B (UniProt Q66K14) | -0.025 | 0.093 | 0.042 | 0.02 | -0.062
SMAD9 (UniProt O15198) | -0.104 | 0.094 | -0.001 | 0.076 | -0.054
TM9SF2 (UniProt Q99805) | 0.018 | 0.035 | 0.054 | -0.044 | -0.028
SRSF7 (UniProt Q16629) | 0.136 | -0.171 | -0.093 | 0.209 | 0.055
SLC25A39 (UniProt Q9BZJ4) | 0.031 | -0.166 | 0.149 | 0.09 | 0.019
SSRP1 (UniProt Q08945) | -0.027 | 0.023 | 0.087 | -0.051 | -0.016
SMIM20 isoform 2 (UniProt Q8N5G0) | 0.019 | -0.034 | 0.081 | -0.125 | -0.1
STXBP5 (UniProt Q5T5C0) | -0.011 | 0.017 | 0.15 | -0.04 | -0.027
TK1 (UniProt K7ERV3) | 0.038 | 0.091 | 0.083 | 0.029 | 0.015
SLC27A2 (UniProt O14975) | 0.038 | 0.036 | 0.141 | 0.011 | -0.027
SLC38A2 (UniProt Q96QD8) | -0.006 | 0.044 | 0.024 | -0.028 | 0.035
SUCLG1 (UniProt P53597) | 0.004 | 0.073 | 0.042 | -0.021 | -0.041
TARBP1 (UniProt Q13395) | -0.058 | 0.048 | 0.081 | -0.073 | -0.027
SLC27A1 (UniProt Q6PCB7) | -0.02 | 0.161 | 0.293 | 0.11 | -0.029
SUOX (UniProt P51687) | 0.01 | 0 | 0.096 | -0.011 | -0.021
